For some assays here: Potency and affinity values are given separately.
Tests used:
Design in all cases: scale not given: direction of the effect not stated beside the values
[1] = target: Protein translocase subunit SecA (Escherichia coli (strain K12)) (UniProt P10408); assay: Assay to Identify E. coli SecA ATPase Inhibitors; format: functional; details: 30 µM
[2] = target: T1, Ubiquitin-activating enzyme e1, putative (Leishmania donovani (strain BPK282A1)) (UniProt E9BSI1); assay: Leishmania donovani Ubiquitin Activating Enzyme (LdE1); format: functional; details: 30 µM
T1 sequence (whole entry): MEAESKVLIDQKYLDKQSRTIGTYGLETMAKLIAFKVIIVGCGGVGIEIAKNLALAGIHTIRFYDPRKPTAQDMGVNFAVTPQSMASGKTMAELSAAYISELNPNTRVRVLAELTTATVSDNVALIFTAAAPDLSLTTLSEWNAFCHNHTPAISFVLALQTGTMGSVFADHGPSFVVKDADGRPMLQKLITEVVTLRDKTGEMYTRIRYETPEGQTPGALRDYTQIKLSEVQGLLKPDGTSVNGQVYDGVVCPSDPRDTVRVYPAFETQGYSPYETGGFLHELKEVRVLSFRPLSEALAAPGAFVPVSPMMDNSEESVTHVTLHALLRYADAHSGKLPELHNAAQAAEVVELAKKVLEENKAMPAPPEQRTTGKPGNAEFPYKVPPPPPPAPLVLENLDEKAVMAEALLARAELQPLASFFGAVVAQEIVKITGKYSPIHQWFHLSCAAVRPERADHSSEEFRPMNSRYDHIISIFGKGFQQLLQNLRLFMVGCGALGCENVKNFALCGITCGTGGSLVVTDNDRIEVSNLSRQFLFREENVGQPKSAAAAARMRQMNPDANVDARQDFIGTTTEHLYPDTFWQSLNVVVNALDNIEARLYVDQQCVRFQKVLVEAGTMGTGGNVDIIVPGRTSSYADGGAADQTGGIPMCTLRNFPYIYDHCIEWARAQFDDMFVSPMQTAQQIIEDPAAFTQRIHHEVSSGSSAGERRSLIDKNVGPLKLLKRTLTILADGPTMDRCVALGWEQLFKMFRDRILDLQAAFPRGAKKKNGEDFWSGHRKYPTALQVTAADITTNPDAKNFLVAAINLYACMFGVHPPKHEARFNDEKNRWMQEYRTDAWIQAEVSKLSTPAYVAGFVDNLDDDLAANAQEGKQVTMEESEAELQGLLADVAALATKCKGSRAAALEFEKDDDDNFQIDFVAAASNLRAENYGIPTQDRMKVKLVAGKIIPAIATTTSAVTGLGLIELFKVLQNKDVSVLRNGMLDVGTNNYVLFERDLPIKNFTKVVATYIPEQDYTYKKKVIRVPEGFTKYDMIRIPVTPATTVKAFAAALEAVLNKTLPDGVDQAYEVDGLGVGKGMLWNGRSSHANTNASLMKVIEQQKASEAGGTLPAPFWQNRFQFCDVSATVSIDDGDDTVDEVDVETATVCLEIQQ

[3] = target: AMP-activated protein kinase, AMPK (Homo sapiens) (UniProt P54646+O43741+P54619+Q9UGJ0+Q9Y478+Q13131+Q9UGI9); assay: AMP-dependent Kinase enzyme assay. An in vitro enzyme assay that detects ADP turnover that is directly proportional to AMPK activity. This uses naive AMPK that is activated during the assay with MK-8722; format: functional; details: 30 µM
[4] = target: Sialic acid-binding Ig-like lectin 9 (Homo sapiens) (UniProt Q9Y336); assay: Hs-Siglec9 ALPHAscreen SOP 20170721; details: 10 µM
[5] = system: Trypanosoma cruzi; assay: Trypanosoma cruzi phosphomannomutase and mannose-1-phosphate guanylyltransferase assay; format: functional; details: 10 µM
[6] = target: T2, Arginase-2, mitochondrial (Homo sapiens) (UniProt P78540); assay: in vitro enzyme assay to detect the production of urea directly proportional to the activity of Arginase II; format: functional; details: 33.3 µM; also: in the data most compounds retested in dose-response had high values
T2 sequence (whole entry): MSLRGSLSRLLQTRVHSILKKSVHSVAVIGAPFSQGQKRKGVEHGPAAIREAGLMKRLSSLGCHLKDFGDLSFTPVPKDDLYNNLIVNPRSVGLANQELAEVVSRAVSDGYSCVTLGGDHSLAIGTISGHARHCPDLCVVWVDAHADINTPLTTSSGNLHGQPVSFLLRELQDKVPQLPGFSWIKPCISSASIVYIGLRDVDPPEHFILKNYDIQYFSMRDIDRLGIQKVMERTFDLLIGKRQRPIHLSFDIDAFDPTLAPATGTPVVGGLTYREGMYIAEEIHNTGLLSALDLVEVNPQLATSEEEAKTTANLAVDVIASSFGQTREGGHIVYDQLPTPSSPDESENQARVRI

[7] = target: T3, Proteasome subunit beta (Trypanosoma cruzi) (UniProt O96673); assay: Trypanosoma cruzi proteasome chymotrypsin-like activity (TcProtChymo) assay.; also: in the data most compounds retested in dose-response had high values; format: functional; details: 9.37 µM
T3 sequence (whole entry): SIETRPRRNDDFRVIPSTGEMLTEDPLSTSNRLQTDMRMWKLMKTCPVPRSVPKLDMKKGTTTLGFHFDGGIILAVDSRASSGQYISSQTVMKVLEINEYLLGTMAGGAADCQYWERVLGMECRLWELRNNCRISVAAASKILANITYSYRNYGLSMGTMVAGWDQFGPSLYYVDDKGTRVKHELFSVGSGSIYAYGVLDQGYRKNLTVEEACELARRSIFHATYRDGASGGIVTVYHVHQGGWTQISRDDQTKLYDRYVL

[8] = organism: Homo sapiens; assay: To identify inhibition of the IFN signalling (Jak-Stat) pathway via expression of an eGFP reporter gene under the control of an IFN-stimulated response element (ISRE) containing MxA promoter.; format: functional; details: 30 µM
[9] = target: T4, Tyrosyl-tRNA synthetase, putative (Trypanosoma cruzi (strain CL Brener)) (UniProt Q4DSP6); assay: Trypanosoma cruzi tyrosyl tRNA synthetase (TcYRS) _High Tyrosine SOP; format: functional; details: 30 µM; also: in the data most compounds retested in dose-response had high values
T4 sequence (whole entry): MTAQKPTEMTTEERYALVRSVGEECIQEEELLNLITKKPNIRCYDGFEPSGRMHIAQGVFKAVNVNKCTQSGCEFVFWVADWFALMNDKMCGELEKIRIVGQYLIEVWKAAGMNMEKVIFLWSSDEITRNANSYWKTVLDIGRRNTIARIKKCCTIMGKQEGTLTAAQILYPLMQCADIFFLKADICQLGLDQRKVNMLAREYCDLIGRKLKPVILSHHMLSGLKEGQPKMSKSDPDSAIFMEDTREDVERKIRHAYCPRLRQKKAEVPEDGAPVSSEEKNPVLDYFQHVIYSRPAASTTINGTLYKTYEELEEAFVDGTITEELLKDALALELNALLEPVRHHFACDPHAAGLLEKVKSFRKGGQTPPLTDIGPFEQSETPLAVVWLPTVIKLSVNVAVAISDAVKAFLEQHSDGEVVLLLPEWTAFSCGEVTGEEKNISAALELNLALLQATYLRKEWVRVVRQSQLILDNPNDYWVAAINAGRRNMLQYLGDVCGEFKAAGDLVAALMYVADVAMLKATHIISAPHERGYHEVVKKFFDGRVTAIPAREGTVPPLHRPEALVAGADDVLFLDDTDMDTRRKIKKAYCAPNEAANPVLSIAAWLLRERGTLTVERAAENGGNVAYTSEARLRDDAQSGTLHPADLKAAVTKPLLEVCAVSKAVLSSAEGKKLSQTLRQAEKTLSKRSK

[10] = target: T4, Tyrosyl-tRNA synthetase, putative (Trypanosoma cruzi (strain CL Brener)); assay: Trypanosoma cruzi tyrosyl tRNA synthetase (TcYRS) SOP; format: functional; details: 30 µM
[11] = target: Chromo domain-containing protein 1 (Saccharomyces cerevisiae (strain ATCC 204508 / S288c) (Baker's yeast)) (UniProt P32657); assay: ScCHD-1 Enzyme Inhibition Assay; format: functional; details: 30 µM; also: in the data most compounds retested in dose-response had high values
Chromo domain-containing protein 1 (Saccharomyces cerevisiae (strain ATCC 204508 / S288c) (Baker's yeast)), sequence (P32657 whole entry, the tested form may be a part): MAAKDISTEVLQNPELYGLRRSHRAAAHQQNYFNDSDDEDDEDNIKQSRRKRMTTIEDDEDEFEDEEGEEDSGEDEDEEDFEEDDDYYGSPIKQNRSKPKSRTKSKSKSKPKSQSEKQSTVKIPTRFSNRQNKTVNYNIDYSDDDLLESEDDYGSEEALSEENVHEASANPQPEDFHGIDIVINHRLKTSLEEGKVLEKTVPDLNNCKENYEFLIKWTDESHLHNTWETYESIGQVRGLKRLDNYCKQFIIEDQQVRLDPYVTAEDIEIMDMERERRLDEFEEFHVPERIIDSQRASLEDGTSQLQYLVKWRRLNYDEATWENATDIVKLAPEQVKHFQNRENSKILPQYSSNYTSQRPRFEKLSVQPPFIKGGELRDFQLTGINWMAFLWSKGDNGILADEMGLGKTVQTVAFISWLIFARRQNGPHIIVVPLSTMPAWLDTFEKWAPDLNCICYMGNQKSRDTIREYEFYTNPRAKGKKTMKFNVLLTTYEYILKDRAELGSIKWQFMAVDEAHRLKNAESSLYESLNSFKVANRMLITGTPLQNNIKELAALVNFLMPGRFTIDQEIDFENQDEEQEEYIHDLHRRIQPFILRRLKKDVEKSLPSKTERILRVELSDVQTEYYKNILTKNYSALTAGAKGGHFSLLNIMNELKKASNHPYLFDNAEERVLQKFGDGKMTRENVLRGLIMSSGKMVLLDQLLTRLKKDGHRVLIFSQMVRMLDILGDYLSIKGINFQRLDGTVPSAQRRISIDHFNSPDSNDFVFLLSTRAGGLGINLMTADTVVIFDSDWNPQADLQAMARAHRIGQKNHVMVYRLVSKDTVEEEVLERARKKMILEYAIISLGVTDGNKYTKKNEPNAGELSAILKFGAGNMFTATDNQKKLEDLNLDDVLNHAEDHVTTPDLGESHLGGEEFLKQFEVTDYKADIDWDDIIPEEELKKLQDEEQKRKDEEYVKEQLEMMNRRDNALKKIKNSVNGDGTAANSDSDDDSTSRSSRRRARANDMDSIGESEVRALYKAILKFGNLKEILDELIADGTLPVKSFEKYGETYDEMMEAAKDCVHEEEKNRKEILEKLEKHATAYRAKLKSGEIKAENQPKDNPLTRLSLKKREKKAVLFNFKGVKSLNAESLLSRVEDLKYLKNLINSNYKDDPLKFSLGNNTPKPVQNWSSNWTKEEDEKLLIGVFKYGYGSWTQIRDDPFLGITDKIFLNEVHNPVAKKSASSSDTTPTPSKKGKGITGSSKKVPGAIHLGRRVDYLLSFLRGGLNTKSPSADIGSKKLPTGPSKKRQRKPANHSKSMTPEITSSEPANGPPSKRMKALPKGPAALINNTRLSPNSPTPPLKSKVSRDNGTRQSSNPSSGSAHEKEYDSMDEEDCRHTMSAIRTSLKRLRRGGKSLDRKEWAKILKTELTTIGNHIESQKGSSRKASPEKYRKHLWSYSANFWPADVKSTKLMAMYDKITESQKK

Protein translocase subunit SecA (Escherichia coli (strain K12)), sequence (P10408 whole entry): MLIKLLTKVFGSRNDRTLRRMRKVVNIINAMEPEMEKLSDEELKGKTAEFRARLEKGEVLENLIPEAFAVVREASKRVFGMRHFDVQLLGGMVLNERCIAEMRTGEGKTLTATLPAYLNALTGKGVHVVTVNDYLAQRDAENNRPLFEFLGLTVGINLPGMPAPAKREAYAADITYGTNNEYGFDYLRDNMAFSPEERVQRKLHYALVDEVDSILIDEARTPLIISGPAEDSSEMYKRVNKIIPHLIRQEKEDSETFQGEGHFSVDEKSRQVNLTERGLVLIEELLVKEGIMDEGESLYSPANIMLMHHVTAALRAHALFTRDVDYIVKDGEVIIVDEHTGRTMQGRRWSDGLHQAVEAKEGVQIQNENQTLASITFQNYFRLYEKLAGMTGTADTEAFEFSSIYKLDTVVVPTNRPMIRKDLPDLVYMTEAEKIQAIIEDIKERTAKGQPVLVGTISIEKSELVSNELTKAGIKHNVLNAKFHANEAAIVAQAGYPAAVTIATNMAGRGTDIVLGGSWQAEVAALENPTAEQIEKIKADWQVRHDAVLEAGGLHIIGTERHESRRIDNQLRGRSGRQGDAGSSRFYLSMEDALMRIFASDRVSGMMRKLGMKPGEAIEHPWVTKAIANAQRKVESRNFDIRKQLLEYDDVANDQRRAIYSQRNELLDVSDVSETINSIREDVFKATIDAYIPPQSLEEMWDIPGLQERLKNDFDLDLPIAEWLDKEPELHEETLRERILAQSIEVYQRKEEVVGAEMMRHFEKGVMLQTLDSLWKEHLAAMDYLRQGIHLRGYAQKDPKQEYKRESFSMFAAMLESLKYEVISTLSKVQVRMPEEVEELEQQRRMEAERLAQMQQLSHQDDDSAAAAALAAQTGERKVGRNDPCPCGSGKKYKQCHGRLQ
Sialic acid-binding Ig-like lectin 9 (Homo sapiens), sequence (Q9Y336 whole entry): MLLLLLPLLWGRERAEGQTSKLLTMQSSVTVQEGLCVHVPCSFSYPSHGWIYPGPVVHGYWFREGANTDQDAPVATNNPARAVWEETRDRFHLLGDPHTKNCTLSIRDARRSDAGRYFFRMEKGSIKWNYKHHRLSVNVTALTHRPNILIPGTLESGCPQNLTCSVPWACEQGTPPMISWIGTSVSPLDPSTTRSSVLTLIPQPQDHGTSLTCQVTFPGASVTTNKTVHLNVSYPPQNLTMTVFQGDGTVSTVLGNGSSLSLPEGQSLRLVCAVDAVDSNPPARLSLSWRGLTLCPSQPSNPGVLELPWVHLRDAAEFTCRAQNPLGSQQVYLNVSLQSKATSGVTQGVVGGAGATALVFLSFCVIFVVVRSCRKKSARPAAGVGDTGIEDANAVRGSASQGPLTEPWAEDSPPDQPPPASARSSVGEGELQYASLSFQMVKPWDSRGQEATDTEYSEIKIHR

| Compound | Percent Effect [1] [%] | Percent Effect [2] [%] | Percent Effect [3] [%] | Percent Effect [4] [%] | Percent Effect [5] [%] | Percent Effect [6] [%] | Percent Effect [7] [%] | Percent Effect [8] [%] | Percent Effect [9] [%] | Percent Effect [10] [%] | Percent Effect [11] [%] |
| --- | --- | --- | --- | --- | --- | --- | --- | --- | --- | --- | --- |
| Cn1cc(CN2C[C@@H]3CN(Cc4ccoc4)CCO[C@@H]3C2)cn1 | -1.93 | 7.79 | 7.44 | 0.861 | -2.07 | 7.1 | 1.57 | 10.9 | 0 | 16.7 | -4.4 |
| Cc1nc(CCNC(=O)NCc2ccc(N(C)C)nc2)cs1 | -4.75 | 13.5 | -4.65 | 3.94 | 1.79 | -0.401 | 12.1 | -114 | 9.36 | 16.1 | -4.66 |
| CC(C)CN1CCc2[nH]cnc2C12CCN(C(=O)c1cccnc1)CC2 | -8.51 | 0 | -4.57 | 3.2 | -3.99 | -1.56 | 14.3 | 12.4 | -3.83 | -6.17 | -6.87 |
| CCn1ncnc1C(NC(=O)CC1CCN(C(C)C)CC1)C1CC1 (configuration not stated) | -12.1 | -2.7 | -3.06 | -6.3 | -6.16 | -1.74 | 3.18 | -5.64 | -2.15 | 1.24 | -3.37 |
| CCc1noc(C(C)N2CCN(c3ccc(C#N)cc3F)CC2)n1 (configuration not stated) | -1.97 | 5.26 | 2.6 | -3.73 | 7.89 | -8.28 | 21.2 | -24.1 | 6.38 | 13 | -4.69 |
| Cc1cccc(-c2nc(CN3CCc4cnc(C)nc4C3)no2)c1 | -6.65 | 7.79 | 64 | 10.5 | 0.374 | 1.42 | 0.169 | -1.99 | 10.7 | 9.76 | -4.89 |
| CC(C(=O)N1CCCN(c2ncccc2C#N)CC1)n1ccnc1 (configuration not stated) | -2.42 | 21.1 | 0.0866 | -9.53 | 5.13 | -1.08 | 7.19 | 14 | 10.3 | 18.5 | -9.73 |
| CCc1noc(CNc2cc(F)ccc2OCC2CCCO2)n1 (configuration not stated) | -0.224 | -2.7 | -4.16 | 1.82 | -4.83 | -0.476 | 11.9 | 2.67 | -0.529 | 0 | -1.43 |
| CCn1cc(CN2CCC(c3nnc(CN(C)C)n3CC)CC2)cn1 | 0.381 | 10.4 | 3.2 | 6.14 | -4.03 | -1.38 | 14 | 4.82 | 2.15 | 6.17 | 0.0159 |
| COc1ccccc1CNC(=O)N1CCCC(c2nncn2C)C1 (configuration not stated) | -3.81 | 13.2 | -5.69 | 4.78 | 0.654 | 1.08 | 6.85 | 5.9 | 7.39 | 23.5 | -3.47 |
| CC(=O)N1CC(=O)N(c2cnn(C)c2)CC12CCN(CC1CC1)C2 (configuration not stated) | -2.91 | 0 | 1.91 | 0.306 | -3.52 | 1.67 | 0.423 | -7.14 | 4.95 | 1.22 | -0.193 |
| Cc1csc(N2CCN(Cc3cnc(C)s3)CC2C)n1 (configuration not stated) | -4.06 | 5.48 | 3.55 | -0.927 | 2.94 | 1.36 | 11.2 | 52.1 | 5.38 | 17.5 | -2.04 |
| COCCCNC(=O)N1CCCC(c2nncn2C)C1 (configuration not stated) | -5.16 | 2.63 | -3.92 | 8.87 | -3.46 | 0.36 | 7.87 | 5.55 | 0.493 | -6.17 | 2.53 |
| Cc1ccc(NC(=O)c2cc(S(=O)(=O)N3CCCCC3)c[nH]2)cc1F | -2.47 | 5.2 | 59.4 | -11.2 | -5.03 | 5.81 | 6.61 | 4.38 | 5.29 | -21.8 | -9.19 |
| Cc1[nH]ncc1C(=O)N1CCCC(n2cncn2)C1 (configuration not stated) | -6.67 | 1.27 | 7.75 | 26.4 | -0.308 | 3.23 | 4.63 | 9.83 | 1.04 | 0 | -6.77 |
| COC(=O)c1cccn1C1CCN(C(=O)c2cc(C)ccc2O)CC1 | -8.92 | 18.2 | 3.73 | -0.853 | -7.12 | 0.712 | 6.25 | 38.3 | 2.91 | 9.76 | -5.74 |
| CN(Cc1cncnc1)Cc1cn2c(n1)CN(C1CCOC1)CC2 (configuration not stated) | -2.37 | 5.33 | -0.62 | 5.52 | -2.51 | -21.7 | 8.38 | 8.32 | 5.21 | 12.5 | -5.82 |
| CCc1nc(CN2CCCN(C(=O)C(C)n3cncn3)CC2)cs1 (configuration not stated) | -4.01 | 2.6 | -3.41 | 4.94 | -6.93 | 6.05 | 4.05 | 19.8 | 4.85 | 2.44 | -3.41 |
| CC(C)C(=O)N1CCCC(c2ncncc2-c2ccncc2)C1 (configuration not stated) | -0.489 | 10.7 | 4.63 | -4.06 | 5.91 | -4.89 | 6.61 | -4.43 | 1.06 | 8.97 | -4.02 |
| CCn1cc(CN2C[C@@H]3CCCN3C[C@@H]2CCSC)c(C)n1 | -1.75 | 5.33 | 8.44 | 4.09 | -4.53 | 2.1 | 8.37 | 3.9 | 3.19 | 6.41 | 0.13 |
| Cc1ccn(-c2ccccc2NCc2ccccn2)n1 | -1.21 | 0 | 23.2 | 4.37 | 3.13 | 2.27 | 0.532 | 2.69 | 4.3 | 10 | -1.77 |
| COCC(=O)N1CCC(c2cccc(Cc3ccc(F)cc3)n2)CC1 | 0.623 | 9.46 | 7.38 | -1.91 | -6.13 | 3.94 | 5.15 | 22.7 | 2.15 | 11.7 | -12.4 |

Source: ChEMBL document CHEMBL3988442, “University of Dundee, Small-Polar-MMV Screening Library” (2021)
